Assay results published in PubChem BioAssay (NCATS).
Inconclusive results are not listed. Where a call stands in place of a potency, no number is given. Activity calls are given as the source filed them. Unless noted, calls come from the whole dose curve; as a rule, active = well fitted curve in the direction sought with a large enough effect; inconclusive = small, poorly fitted or top-dose-only effect, or another doubt; inactive = no such curve, though single readings can be large; an effect the other way counts as inactive or inconclusive.

Tests used:
[1] = target: Cytochrome P450 3A4 (Homo sapiens) (UniProt P08684); assay: qHTS Assay for Inhibitors and Substrates of Cytochrome P450 3A4 (AID 884); note: nearly all actives have a fitted effect of over 50% in size
Sequence of Cytochrome P450 3A4 (Homo sapiens) (P08684 whole entry, looked up): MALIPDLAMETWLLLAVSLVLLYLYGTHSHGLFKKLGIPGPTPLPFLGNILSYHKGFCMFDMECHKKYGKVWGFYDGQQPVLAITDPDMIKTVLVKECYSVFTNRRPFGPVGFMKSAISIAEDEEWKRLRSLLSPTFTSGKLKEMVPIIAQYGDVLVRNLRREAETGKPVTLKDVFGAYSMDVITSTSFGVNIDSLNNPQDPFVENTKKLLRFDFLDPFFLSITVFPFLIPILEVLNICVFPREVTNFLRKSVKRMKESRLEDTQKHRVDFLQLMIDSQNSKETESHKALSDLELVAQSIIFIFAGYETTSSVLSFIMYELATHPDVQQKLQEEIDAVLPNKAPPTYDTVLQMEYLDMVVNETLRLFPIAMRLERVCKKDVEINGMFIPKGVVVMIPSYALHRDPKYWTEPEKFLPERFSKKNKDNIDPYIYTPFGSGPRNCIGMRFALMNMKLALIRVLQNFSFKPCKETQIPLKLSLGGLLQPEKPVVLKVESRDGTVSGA
How it was run: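 Luminescent readout of luciferin produced by CYP3A4 (20 nM) dealkylation of Luciferin-PPXE, 25 uM (its KM). NADPH-driven reaction ran 60 min at RT after 10 min compound preincubation; data scaled to 57 uM ketoconazole as 100% inhibition.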

[2] = Confirmation and Secondary Assay for Modulators of Hemoglobin Beta Chain Splicing at IVS2 654 locus (AID 910);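 note: per-well total GFP intensity by laser scanning cytometry after 2-day treatment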
How it was run: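 HeLa cells stably carrying EGFP interrupted by mutant beta-globin IVS2-654 intron (CMV-driven) were treated with compound for 2 days at 37C; corrected splicing was scored as total peak GFP intensity per well (488 nm excitation, 500-520 nm emission).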

[3] = Confirmation and Secondary Assay for Modulators of Hemoglobin Beta Chain Splicing at IVS2 705 locus (AID 930);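 note: HeLa cells stably expressing the EGFP-705 splicing reporter; GFP fluorescence per well restored by corrected splicing of the IVS2-705 intron in EGFP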
How it was run: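 Splice-correction reporter: EGFP cDNA split by beta-globin intron 2 bearing the 705 mutation, stably in HeLa. Compound incubation 2 days, 37C; fluorescent objects 5-250 µm summed per well.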

[4] = qHTS Assay for Lipid Storage Modulators (AID 1519; calls by dose curve); details: Drosophila S3 cells, BODIPY lipid droplet/cell ratio, laser cytometry, cells loaded with oleic acid; for activity change, negative = inhibition: at 57.5 µM (top of the series)
How it was run: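 Cells seeded at 5,000 per well were treated with compounds over a concentration series and loaded with oleic acid (400 uM, as added). Lipid droplet fluorescence (488 nm excitation, 500-530 nm channel) was read by laser-scanning cytometry and normalized to 20 uM Triacsin C.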

[5] = target: Ubiquitin carboxyl-terminal hydrolase 1 (Homo sapiens) (UniProt O94782); assay: Inhibitors of USP1/UAF1: Pilot qHTS (AID 504865);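 note: rhodamine fluorescence freed from ubiquitin-rhodamine substrate followed over time; top concentration of the series differs between compounds; nearly all actives have a fitted effect of over 35% in size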
Sequence of Ubiquitin carboxyl-terminal hydrolase 1 (Homo sapiens) (O94782 whole entry, looked up): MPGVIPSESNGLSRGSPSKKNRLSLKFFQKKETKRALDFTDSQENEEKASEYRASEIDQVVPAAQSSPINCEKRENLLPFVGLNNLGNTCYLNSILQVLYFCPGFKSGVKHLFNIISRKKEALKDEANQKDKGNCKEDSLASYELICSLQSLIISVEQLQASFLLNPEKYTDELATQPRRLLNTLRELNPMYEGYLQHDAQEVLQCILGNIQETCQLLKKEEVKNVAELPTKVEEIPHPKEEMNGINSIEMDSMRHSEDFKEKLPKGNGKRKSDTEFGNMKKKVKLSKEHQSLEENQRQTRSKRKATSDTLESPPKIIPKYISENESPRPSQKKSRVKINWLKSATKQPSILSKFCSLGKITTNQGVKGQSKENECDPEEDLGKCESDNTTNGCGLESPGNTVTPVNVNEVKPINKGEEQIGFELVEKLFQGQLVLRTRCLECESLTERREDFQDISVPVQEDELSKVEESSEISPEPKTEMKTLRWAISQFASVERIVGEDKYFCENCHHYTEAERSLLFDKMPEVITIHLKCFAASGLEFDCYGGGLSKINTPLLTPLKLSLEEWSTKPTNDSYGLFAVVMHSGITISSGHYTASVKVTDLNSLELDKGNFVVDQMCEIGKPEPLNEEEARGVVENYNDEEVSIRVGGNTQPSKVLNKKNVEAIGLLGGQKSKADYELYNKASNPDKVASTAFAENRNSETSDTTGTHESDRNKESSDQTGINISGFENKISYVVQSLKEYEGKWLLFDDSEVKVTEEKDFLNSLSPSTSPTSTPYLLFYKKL
How it was run: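 1nM USP1/UAF1 + cpd, 15 min RT; start w/ Ub-Rho 150nM final; kinetic FL 480/540 nm, 6 reads q60 s. Buffer 50mM HEPES pH 7.8, 0.5mM EDTA, 1mM TCEP, 0.01% Tween-20, 0.1 mg/ml BSA.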

[6] = measured here: cell count channel max response
[7] = measured here: lipid channel max response

Structure (SMILES) | Potency [1] | Potency [2] | Potency [3] | activity change, negative = inhibition [4] | max response [4, 6] [%] | max response [4, 7] [%] | Potency [5]
COc1ccc(-c2coc3c(OC)c(OC)cc(OC)c3c2=O)cc1 | inactive | inactive | inactive | 12.7% (inactive) | 16.4 | 29.7 | inactive
O=c1[nH]c(=O)c2nc(Br)n(C3OC(CO)C(O)C3O)c2[nH]1 (stereo unspecified) | inactive | inactive | inactive | 6.72% (inactive) | 5.7 | 13 | inactive
CC1(C)OC2C(CO)OC(n3cnc4c(=O)[nH]cnc43)C2O1 (stereo unspecified) | inactive | inactive | inactive | 1.95% (inactive) | 3.64 | 5.67 | inactive
CC(=O)O[C@@]1(C(C)=O)CCC2C3C=C(Cl)C4=CC(=O)C5CC5[C@@]4(C)C3CC[C@]21C (stereo partly specified) | inactive | inactive | inactive | 2.54% (inactive) | -3.69 | 0.864 | inactive
COc1ccc2c(c1)O[C@@H]1c3ccc(OC)cc3OCC21 (stereo partly specified) | inactive | inactive | inactive | 3.42% (inactive) | 4.03 | 9.6 | inactive
C[N+]1(C)CC(O)[C@H](C(=O)[O-])C1 (stereo partly specified) | inactive | inactive | inactive | 1.35% (inactive) | 0.129 | 0.467 | inactive
CCOc1ccc(C(=O)c2ccc(O)c(O)c2O)cc1 | inactive | inactive | inactive | 4.84% (inactive) | -5.66 | -2.36 | inactive
O=C/C=C/c1ccc(O)cc1 | inactive | inactive | inactive | 4.82% (inactive) | 10.7 | 16.6 | inactive
CC(C)C1COc2cc3oc(=O)ccc3cc2O1 (stereo unspecified) | inactive | inactive | inactive | 9.84% (inactive) | 6 | 13.7 | inactive
CC(=O)OC1CCC2(C)C3CC(=O)C4(C)C(CC5OC6(CCC(C)CO6)C(C)C54)C3CC[C@H]2C1 (stereo partly specified) | inactive | inactive | inactive | 5.04% (inactive) | 11.2 | 17.7 | inactive
CC(=O)OCC(=O)C1CCC2C3CC=C4CC(O)CC[C@@]4(C)C3CC[C@]12C (stereo partly specified) | inactive | inactive | inactive | 8.84% (inactive) | 22.6 | 38.3 | inactive
CCCCC(=O)Oc1ccccc1C(=O)O | inactive | inactive | inactive | -0.236% (inactive) | 5.62 | 5.3 | inactive
CC1(C)C2CC[C@@]1(C)C(=O)C2 | inactive | inactive | inactive | 3.53% (inactive) | 13.5 | 19.8 | inactive
[N-]=[N+]=Nc1nc2c(N)ncnc2n1C1OC(CO)C(O)C1O (stereo unspecified) | inactive | inactive | inactive | -16.2% (inactive) | 12.5 | 1.58 | inactive
CCCCCCCCCCCCC(C(=O)O)C(C)C(=O)O (stereo unspecified) | inactive | inactive | inactive | 4.67% (inactive) | 6.54 | 14 | inactive
O=c1cc(-c2ccccc2)oc2cc(O)c(O)cc12 | inactive | inactive | inactive | -1.09% (inactive) | -7.11 | -6.23 | inactive
CC(=O)NC1C(O)C[C@@](O)(C(=O)O)OC1[C@@H](O)C(O)CO (stereo partly specified) | inactive | inactive | inactive | 3.62% (inactive) | 13.3 | 18.3 | inactive

Structure (SMILES) | Potency [1] | Potency [2] | Potency [3] | activity change, negative = inhibition [4] | max response [4, 6] [%] | max response [4, 7] [%] | Potency [5]
CC1CC[C@]2(CO)CC[C@]3(C)C(=CCC4[C@@]5(C)CCC(O)C(C)(C)C5CC[C@@]43C)C2C1C (stereo partly specified) | inactive | inactive | inactive | 6.23% (inactive) | 4.46 | 20 | inactive
COC1=CC(C)C2CC3OC(=O)CC4C(C)=C(OC)C(=O)C([C@]2(C)C1=O)[C@]34C (stereo partly specified) | inactive | inactive | inactive | 1.13% (inactive) | 5.55 | 6.48 | inactive
C=C1CCC(O)C/C1=C/C=C1\CCC[C@@]2(C)C(C(C)/C=C/C(C)C(C)C)CC[C@@H]12 (stereo partly specified) | inactive | inactive | inactive | 14.3% (inactive) | 33.4 | 55.4 | inactive
CCOC(=O)C(=O)C1(C(=O)OCC)Oc2cc(OC)cc(OC)c2C(=O)C1c1ccccc1 (stereo unspecified) | inactive | inactive | inactive | 5.57% (inactive) | 9.96 | 15 | inactive
CC(C)=CC1C(C(=O)O)C1(C)C (stereo unspecified) | inactive | inactive | inactive | 7.47% (inactive) | 18 | 29.9 | inactive
CC(=O)/C=C\C1[C@]2(C)CCCC(C)(C)C2CC[C@@]1(C)O (stereo partly specified) | inactive | inactive | inactive | 3.07% (inactive) | -10.9 | -8.32 | inactive
O=c1cc(-c2ccccc2O)oc2cc(O)ccc12 | inactive | inactive | inactive | 8.08% (inactive) | 28.6 | 40 | inactive
Cc1onc(-c2ccccc2)c1C(=O)NC1C(=O)N2C(C(=O)O)C(C)(C)S[C@@H]12 (stereo partly specified) | inactive | inactive | inactive | 9.92% (inactive) | 9.88 | 24.8 | inactive
COC1C(O)C(CO)OC1n1c(Br)nc2c(=O)[nH]c(N)nc21 (stereo unspecified) | inactive | inactive | inactive | 1.73% (inactive) | 0.309 | 3.63 | inactive
COc1cc2c3cc1Oc1cc(ccc1O)CC1c4c(cc(OC)c(O)c4Oc4ccc(cc4)CC3N(C)CC2)CC[N+]1(C)C (stereo unspecified) | inactive | inactive | inactive | 4.12% (inactive) | -2.85 | 6.31 | inactive
CC(=O)C1CCC2C3CC=C4CC(O)CC[C@@]4(C)C3CC[C@]12C (stereo partly specified) | inactive | inactive | inactive | 2.94% (inactive) | 11.3 | 18.4 | inactive
CCCCCC(CC(=O)O)C(=O)O (stereo unspecified) | inactive | inactive | inactive | 12.5% (inactive) | 21.4 | 35.2 | inactive
Nc1nc2ncc(=O)[nH]c2c(=O)[nH]1 | inactive | inactive | inactive | 4.1% (inactive) | 2.7 | 6.73 | inactive
CC1(C)Oc2ccc3ccc(=O)oc3c2CC1O (stereo unspecified) | inactive | inactive | inactive | -1.55% (inactive) | 16 | 13.9 | inactive
O=C(/C=C/c1ccc(O)c(O)c1)O[C@H]1C[C@@](O)(C(=O)O)CC(O)C1O (stereo partly specified) | inactive | inactive | inactive | 12.5% (inactive) | 13.7 | 29.5 | inactive
C=C(C)C1CC=C(CO)CC1 (stereo unspecified) | inactive | inactive | inactive | 0.669% (inactive) | -1.53 | 1.38 | inactive
